Assay results published in PubChem BioAssay AID2071 (Sanford-Burnham Center for Chemical Genomics, 2009).
The whole screen tested about 280,000 compounds, of which about 1,700 (0.61%) were called active. The sample holds actives, similar compounds and a random draw of the others, so the mix is not that of the screen. Rule as the data show it: active = inhibition mostly above about 24% (no sharp cut-off); inactive = mostly below about 32%.

Assay: NALP1 inflammasome inhibitors in reconstituted yeast, colorimetric, S. cerevisiae, triplicate retest (AID 2071)
Conditions: S. cerevisiae NALP1/ASC/caspase-1 growth, X-gal OD620, 72 h, stronger effect = higher value

SMILES: CC(=O)c1ccc(NC(=O)c2cc(-c3cccs3)on2)cc1
- inhibition (at 10 µM unless noted): 27.2% (inactive)

SMILES: CN(C)CCCN(C(=O)c1ccc(S(=O)(=O)N2CCCc3ccccc32)cc1)c1nc2ccc(F)cc2s1
- inhibition (at 10 µM unless noted): 33.1% (inactive)

SMILES: CN(C)CCCN(C(=O)c1ccc(S(=O)(=O)N2CCCCCC2)cc1)c1nc2ccc(Br)cc2s1
- inhibition (at 10 µM unless noted): 40.2% (active)

SMILES: CCN(CC)CCN(C(=O)c1ccc(S(=O)(=O)N2CCOCC2)cc1)c1nc2cc3c(cc2s1)OCCO3
- inhibition (at 10 µM unless noted): 6.8% (inactive)

SMILES: O=C(N/N=C/c1ccccc1O)C1CCCC1
- inhibition (at 10 µM unless noted): -5.6% (inactive)

SMILES: COc1ccc(N(C)S(=O)(=O)c2ccc3c(c2)CC(C)N3C(=O)C2CC2)c(OC)c1 (stereo not given)
- inhibition (at 10 µM unless noted): 10.4% (inactive)

SMILES: O=C(Nc1ccnc(-c2ccncc2)n1)c1cccs1
- inhibition (at 10 µM unless noted): 37.8% (active)

SMILES: O=C(Nc1ccc(NC(=O)c2cccs2)cn1)c1ccco1
- inhibition (at 10 µM unless noted): -12.5% (inactive)

SMILES: O=C(Nc1ccccc1)c1ccc(NC(=O)c2cccs2)cc1
- inhibition (at 10 µM unless noted): 1.7% (inactive)

SMILES: CN1CCN(NC(=O)Nc2ccc(Br)cc2)CC1
- inhibition (at 10 µM unless noted): 9.6% (inactive)

SMILES: CN1C(CC(=O)Nc2ccc(Br)cc2)c2ccccc2CC1(C)C (stereo not given)
- inhibition (at 10 µM unless noted): 34.1% (active)

SMILES: COCC(=O)Nc1ccc(Br)cc1
- inhibition (at 10 µM unless noted): -1.1% (inactive)

SMILES: CC(C)Sc1ncnc2c1cnn2-c1ccccc1
- inhibition (at 10 µM unless noted): 13.3% (inactive)

SMILES: Cc1nonc1NC(=O)c1oc2ccccc2c1C
- inhibition (at 10 µM unless noted): 15.3% (inactive)

SMILES: COC(=O)c1ccccc1SC1CC(=O)N(c2cccc(C)c2)C1=O (stereo not given)
- inhibition (at 10 µM): 74.7% (active)
- inhibition (triplicate retest, at 20 µM): 89.6%

SMILES: Cc1cccc(N2C(=O)CC(SC(N)=Nc3ccccc3)C2=O)c1 (stereo not given)
- inhibition (at 10 µM unless noted): 3% (inactive)

SMILES: COC(=O)c1cc(C(=O)OC)cc(N2C(=O)CC(N3CCN(c4ccccc4)CC3)C2=O)c1 (stereo not given)
- inhibition (at 10 µM unless noted): 9.3% (inactive)

SMILES: CC(=O)c1ccc(N2Cc3ccccc3C2)cc1
- inhibition (at 10 µM unless noted): 23% (inactive)

SMILES: COC(=O)c1ccc(NC(=O)CSc2nncn2-c2cccnc2)cc1
- inhibition (at 10 µM unless noted): 12.6% (inactive)

SMILES: COc1ccc(/C=C2\SC(=S)N(CCCC(=O)NC3CCCC3)C2=O)cc1OC
- inhibition (at 10 µM unless noted): 12.9% (inactive)

SMILES: Cc1ccc(SCC(=O)c2sc(-c3ccccc3)nc2C)cc1
- inhibition (at 10 µM unless noted): 30.2% (inactive)

SMILES: Cc1nc(-c2ccccc2)sc1C(=O)/C=C/N(C)C
- inhibition (at 10 µM unless noted): 32.3% (active)

SMILES: CN(C)/C=C/C(=O)c1ccccc1F
- inhibition (at 10 µM unless noted): 27.1% (inactive)

SMILES: CCCc1cc(=O)oc2c(C)c(OCC(=O)Nc3ccccn3)ccc12
- inhibition (at 10 µM unless noted): 16.1% (inactive)

SMILES: COc1cc(/C=C/C(=O)N2CCc3ccccc3C2)cc(OC)c1OC
- inhibition (at 10 µM unless noted): 10.3% (inactive)

SMILES: COc1ccc(OC)c(C(=O)NC(CC(N)=O)c2ccc(N3CCC(N4CCCCC4)CC3)c([N+](=O)[O-])c2)c1 (stereo not given)
- inhibition (at 10 µM unless noted): 11.6% (inactive)

SMILES: Cc1ccc(S(=O)(=O)n2cnc3ccccc32)c(C)c1
- inhibition (at 10 µM unless noted): 40.9% (active)

SMILES: Cc1ccc(C)c(S(=O)(=O)n2cnc3ccccc32)c1
- inhibition (at 10 µM unless noted): 1.1% (inactive)

SMILES: COc1ccc(S(=O)(=O)n2cnc3ccccc32)c(C)c1
- inhibition (at 10 µM unless noted): 2.2% (inactive)

SMILES: CC1CN(C(=O)c2cc(COc3c(F)cccc3F)on2)CCN1C (stereo not given)
- inhibition (at 10 µM unless noted): -3.5% (inactive)

SMILES: Cc1ccc(CNC(=O)CCS(=O)(=O)c2ccc3c(c2)CC(C)N3C(=O)C2CC2)o1 (stereo not given)
- inhibition (at 10 µM unless noted): 20.6% (inactive)

SMILES: O=C(NCC1CCCO1)/C(=C/c1ccc(Cl)cc1)NC(=O)c1ccccc1 (stereo not given)
- inhibition (at 10 µM unless noted): 22.3% (inactive)

SMILES: O=C(NC(=O)c1ccccc1)NC(=O)c1ccccc1
- inhibition (at 10 µM unless noted): -6% (inactive)

SMILES: N#C/C(=C/c1ccc(Cl)cc1)NC(=O)c1ccccc1
- inhibition (at 10 µM unless noted): 43.3% (active)

SMILES: O=C(Nc1ccccc1Cl)NC1(C(=O)N2CCOCC2)CCCCC1
- inhibition (at 10 µM unless noted): 7.4% (inactive)

SMILES: CC1CCC2(CC1)NC(=O)N(CC(=O)c1ccc3c(c1)OCO3)C2=O (stereo not given)
- inhibition (at 10 µM unless noted): 9% (inactive)

SMILES: Cc1occc1C(=O)N/N=C/c1ccc(-c2cccc([N+](=O)[O-])c2)o1
- inhibition (at 10 µM unless noted): 11.5% (inactive)

SMILES: CC[C@H]1OC(=O)[C@H](C)[C@@H](O[C@H]2C[C@@](C)(OC)[C@@H](O)[C@H](C)O2)[C@H](C)[C@@H](O[C@@H]2O[C@H](C)C[C@H](N(C)C)[C@H]2O)[C@](C)(O)C[C@@H](C)[C@@H]2N[C@@H](COCCOC)O[C@H]([C@H]2C)[C@]1(C)O
- inhibition (at 10 µM unless noted): 75.2% (active)

SMILES: CCn1c(SCc2cccc(C(=O)O)c2)nnc1-c1ccc(Cl)cc1
- inhibition (at 10 µM unless noted): 7.1% (inactive)

SMILES: CCN1CCN(CCNC(=O)c2ccc(/C=C3/Sc4ccccc4N(Cc4cccc(C)c4)C3=O)cc2)CC1
- inhibition (at 10 µM unless noted): 12.2% (inactive)

SMILES: CCN1/C(=C/C(=S)Nc2ccccc2)Sc2ccccc21
- inhibition (at 10 µM unless noted): 27.1% (inactive)

SMILES: CCN1/C(=C/c2ccc3ccc(C)cc3[n+]2CC)Sc2ccccc21
- inhibition (at 10 µM): 87.1% (active)
- inhibition (triplicate retest, at 20 µM): 107%

SMILES: CCN1/C(=C\c2ccc3ccccc3[n+]2CC)Sc2cc(C)ccc21
- inhibition (at 10 µM): 77.1% (active)
- inhibition (triplicate retest, at 20 µM): 81.9%

SMILES: CCCN1CCn2c3c(c4cc(Br)ccc42)CCCC31 (stereo not given)
- inhibition (at 10 µM unless noted): 15.4% (inactive)

SMILES: CCN(C(=O)CN1C(=O)/C(=C/c2ccc(F)cc2)SC1=S)C1CCS(=O)(=O)C1 (stereo not given)
- inhibition (at 10 µM unless noted): 4.8% (inactive)

SMILES: COc1ccc(C(=O)N2CCCCC2C(=O)Nc2ccc(-n3nc(C)cc3C)cc2)o1 (stereo not given)
- inhibition (at 10 µM unless noted): 8.7% (inactive)

SMILES: Cc1snc(SCc2c(F)cccc2Cl)c1C#N
- inhibition (at 10 µM unless noted): 6.1% (inactive)

SMILES: CCC(=C/c1sc2ccc3ccccc3c2[n+]1C)/C=C1\Sc2ccc3ccccc3c2N1C
- inhibition (at 10 µM unless noted): 42.3% (active)

SMILES: COc1ccc(/C=N/Nc2ccccc2C(=O)O)cc1
- inhibition (at 10 µM unless noted): 10.9% (inactive)

SMILES: CCNC(=O)Nc1ccc(S(=O)(=O)Nc2cnc(C)nc2C)cc1
- inhibition (at 10 µM unless noted): 18.5% (inactive)

SMILES: CCOc1ccccc1/C=N/Nc1nc2ccccc2o1
- inhibition (at 10 µM unless noted): 14.3% (inactive)

SMILES: COc1ccccc1CCNC(=O)C1CCN(C(=O)/C=C/c2ccccc2)CC1
- inhibition (at 10 µM unless noted): 16.7% (inactive)
